From PubChem BioAssay (NCI)
This is part of a sample that, as a whole, favours compounds with a hit. Of some 79,000 tested, about 15% had one in any assay. Activity calls are given as the source filed them. Rule as the data show it: active = growth inhibition above about 70%; inactive = the rest.

Assays:
[1] = NCI Yeast Anticancer Drug Screen. Data for the rad50 strain (AID 155);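 also: 0% = growth of vehicle-only cultures of the same strain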; conditions: S. cerevisiae rad50 strain growth inhibition; at 50.0 µM; hits give high values
Summary of the method: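 A DNA repair-deficient yeast mutant serves as the test organism; compound-induced growth inhibition is calculated against vehicle-treated cells.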

[2] = NCI Yeast Anticancer Drug Screen. Data for the mec2-1 strain (AID 157); conditions: S. cerevisiae mec2-1 strain, at 50.0 µM, hits give high values
Summary of the method: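 Each compound was tested on mec2-1 yeast, a strain altered in DNA damage repair or cell cycle control. Growth inhibition is reported relative to vehicle.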

[3] = NCI Yeast Anticancer Drug Screen. Data for the sgs1 mgt1 strain (AID 161);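 also: 0% = growth of cultures given vehicle only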; conditions: S. cerevisiae sgs1 mgt1 strain, at 50.0 µM, hits give high values
Summary of the method: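 Genetically altered yeast, compound exposure, growth inhibition relative to vehicle.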

[4] = NCI Yeast Anticancer Drug Screen. Data for the bub3 strain (AID 167); conditions: S. cerevisiae bub3 mutant strain, at 50.0 µM, hits give high values
Summary of the method: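 Inhibition values come from growth of compound-treated mutant yeast normalised to vehicle-treated controls.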

[5] = NCI Yeast Anticancer Drug Screen. Data for the mlh1 rad18 strain (AID 175); conditions: S. cerevisiae mlh1 rad18 strain growth inhibition; at 50.0 µM; hits give high values
Summary of the method: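 Inhibition values reflect reduced growth of mutant yeast versus vehicle-treated controls following compound exposure; the mutations affect DNA damage repair.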

[6] = NCI Yeast Anticancer Drug Screen. Data for the cln2 rad14 strain (AID 165);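 also: 0% = growth equal to vehicle treated cultures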; conditions: S. cerevisiae cln2 rad14 strain, at 50.0 µM, hits give high values
Summary of the method: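 Test compounds were added to cln2 rad14 yeast cultures; inhibition of growth was then determined by comparison with vehicle treatment.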

Measured: growth inhibition

C=COS(=O)O
inactive: [1] -0.65% | [2] -3.45% | [3] -4.85% | [4] 12.3% | [5] -0.15%

CC12CC(=O)Nc3ccccc3N1C(c1ccccc1)=NO2 (stereo not given)
inactive: [1] -11.5% | [2] -29.4% | [3] -6.6% | [4] -14.8% | [5] -7.4%

CC1(C)CSC(C)(C)C(=O)N1
inactive: [1] 4.9% | [2] -1.95% | [3] -3.6% | [4] -2.2% | [5] -1.1%

CN1NC(=O)CC1c1ccccc1 (stereo not given)
inactive: [1] 18.9% | [2] -3.65% | [3] -10.8% | [4] 0.25% | [5] 5.45%

CN(C)NC1=C([N+](=O)[O-])C=NN(c2ccccc2)C1
inactive: [1] 15% | [2] -1.15% | [3] 13.4% | [4] 22.1% | [5] 51.6%

CCOC(=O)c1ccc(Nc2nc3cc(C(F)(F)F)ccc3nc2C(=O)OCC)cc1
inactive: [1] -31.2% | [2] -10.9% | [3] -31.9% | [4] -11.7% | [5] -19.6%

Cc1cc2c(cc1C)NC1C(=O)C(c3ccccc3Cl)OC1=N2 (stereo not given)
inactive: [1] -1.2% | [2] -10.4% | [3] -2.4% | [4] 0.55% | [5] 3.15%

CC(C)(C)N=c1n(C(C)(C)C)oc(=O)n1C(C)(C)C
inactive: [1] -11.8% | [2] -34% | [3] -25.1% | [4] -27.9% | [5] -11.9%

COc1ccc(Cl)cc1NC(=O)CC(C)=O
inactive: [1] -9.9% | [2] -12.2% | [3] 3.45% | [4] -3.2% | [5] -5.95%

O=[N+]([O-])c1ccc(OC(=S)Oc2ccc([N+](=O)[O-])cc2)cc1
inactive: [1] 3.45% | [2] -16.7% | [3] 2.9% | [4] -0.05% | [5] 1.8%

Nc1nc(N)c(-c2ccc(Cl)c(Cl)c2)c(COc2cccc3ccccc23)n1
active: [1] 98.7% | [2] 99% | [3] 99.2% | [4] 98.1% | [5] 98.7%

O=C(Nc1ccc(Cl)cc1)Nc1nnc(-c2ccccc2Br)o1
inactive: [1] 15.6% | [2] 18.6% | [3] 19.2% | [4] -22.6% | [5] 8.3%

COc1ccc2c(ccc3[nH]c4c(C)cnc(NCCCN(C)C)c4c32)c1
inactive: [1] -16.6% | [2] -7.6% | [3] -2.7% | [4] 4.05% | [5] -7.85%

c1ccc2c(c1)SCCc1nncn1-2
inactive: [1] -6.6% | [2] 7.3% | [3] -1.4% | [4] 8.5% | [5] 4.95%

O=S(=O)(/C=C/S(=O)(=O)c1ccccc1)c1ccccc1
active: [1] 98.4% | [2] 98.8% | [3] 98.8% | [4] 98.5% | [5] 98.2%

CCO/N=C(/CNC(=O)Oc1ccccc1)c1ccccc1
inactive: [1] 3.15% | [2] 0.75% | [3] -4.05% | [4] 37.4% | [5] 9.45%

COc1cc(C(=O)NNC(=O)C2CCC(=O)N2Cc2ccccc2)cc(OC)c1OC (stereo not given)
inactive: [1] 3.3% | [2] -4.6% | [3] -18% | [4] -1.75% | [5] 28.4%

Cc1ccc(S(=O)(=O)N/N=c2/sc3ccccc3n2C)cc1
inactive: [1] -35% | [2] -19.1% | [3] -33.5% | [4] -8.2% | [5] -22.3%

Cc1cccc(/C=C/c2cccc[n+]2[O-])[n+]1[O-]
inactive: [1] 3.1% | [2] -11.2% | [3] -19.9% | [4] -0.2% | [5] -5.25%

CC(O)CN1CCOCC1 (stereo not given)
inactive: [1] 9.55% | [2] 2.2% | [3] -0.1% | [4] -9.85% | [5] 3.55%

CC1CCC(=N\O)/C(=N/O)C1 (stereo not given)
inactive: [1] 5.9% | [2] -19.3% | [3] -21.9% | [4] 0.65% | [5] -5.3%

CCCCC(CCc1ccccc1)C(=O)NCC (stereo not given)
inactive: [1] -5.1% | [2] -11.6% | [3] -18.4% | [4] -12.3% | [5] 5.1%

Nc1[nH]c(=O)ncc1-c1cccc(Cl)c1
inactive: [1] -6.45% | [2] -4.15% | [3] 11.6% | [4] 5.2% | [5] 33.1%

CCOC(=O)[C@H]1Nc2ccc(Cl)cc2[C@H]2OCC[C@@H]12
inactive: [1] 5.5% | [2] -10.9% | [3] -2.4% | [4] 3.15% | [5] -0.7%

COc1cc([C@@H]2OC[C@@H]3C(c4cc(OC)c5c(c4)OCO5)OC[C@@H]32)cc(OC)c1OC (stereo not given in full)
inactive: [1] 23.8% | [2] -4.5% | [3] 26.6% | [4] 4.3% | [5] -40.8%

C[n+]1cccc2cccc(N)c21
inactive: [1] 22.1% | [2] 0.1% | [3] 11.3% | [4] 15.5% | [5] 5.6%

Cn1nnc(/C(N)=N/N=C/c2ccccc2)n1
inactive: [1] 1.95% | [2] -10.8% | [3] -1.55% | [4] -12.6% | [5] -15.4%

N#C/C(=C\NC(N)=S)C(=O)c1ccc2ccccc2c1
inactive: [1] -14.3% | [2] -20.9% | [3] -25.9% | [4] 0.8% | [5] -11.1%

COC1=C(OC)CCC(/C(C#N)=C/c2ccc(OC)c(OC)c2)=C1
inactive: [1] 18.8% | [2] -3.45% | [3] -10% | [4] -0.9% | [5] 25.4%

CC(=O)C(C)(O)C(OP(=O)(O)O)c1ccccc1 (stereo not given)
inactive: [1] 0.65% | [2] -10.5% | [3] 4.6% | [4] -11.1% | [5] 3.55%

CC(C)c1ccc(O)c(C(C)(C)C)c1
inactive: [1] -25.5% | [2] -29.8% | [3] -14.3% | [4] -32.5% | [5] -14.6%

COC(=O)c1ccc(NC(C)=O)c([N+](=O)[O-])c1
inactive: [1] 3.35% | [2] -7.7% | [3] -11.4% | [4] -26.1% | [5] 16.4%

CCc1ccccc1N1C(=O)C(=O)C(c2nc3ccccc3s2)C(=O)C1=O
inactive: [1] 12.7% | [2] 5.05% | [3] 17.2% | [4] 2.3% | [5] 10.3%

O=C(O)CCCCCC1=CCCCC1
inactive: [1] 11.9% | [2] 33.2% | [3] 20.9% | [4] 24.6% | [5] 23.5%

CC(O)CN1c2ccccc2Sc2ccccc21 (stereo not given)
inactive: [1] -17.4% | [2] -13.7% | [3] -13.2% | [4] -13.8% | [5] 7.55%

COc1ccc(OCOCOc2ccc(OC)cc2)cc1
inactive: [1] -8.05% | [2] 9.5% | [3] 12.2% | [4] 42.9% | [5] -27.8%

CC(=O)NC(C=O)OCC=O (stereo not given)
inactive: [1] 0% | [2] 17.9% | [3] -22.3% | [4] -29.1% | [5] -46.9%

CCOC(=O)CC(=O)Nc1cccc2sc3ncccc3c(=O)c12
inactive: [1] -35.4% | [2] -52.6% | [3] -4.25% | [4] 0.7% | [5] 0.2%

COc1cc2nc(C(O)C(O)c3nc4cc(OC)c(OC)cc4[nH]3)[nH]c2cc1OC (stereo not given)
inactive: [1] -8% | [2] 3.35% | [6] 6.85% | [4] -1.1% | [5] 38.7%
